Screening results (PubChem BioAssay)
The list is not random: actives were taken first. Their share in the collection is about 19%.
Marburg entry inh – Marburg virus entry inhibition | 300,000 tested, 1.8% active | Marburg virus pseudotyped entry inhibition, cell reporter | Potency, µM (doses to about 37.8 µM), usual class: inhibitors; calls by dose curve; tested in HEK293 cells
Pf growth 96h – P. falciparum growth inhibition at 96 hours; P. falciparum luciferase reporter growth, 96 h; Potency, µM (series often up to 28.7 µM), hits mostly inhibitors; 320,000 tested, 6.9% active
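Two parasite generations (96 h, 37 C, 5% CO2) of compound exposure in infected erythrocytes (0.05% parasitemia, 2% hematocrit). Luciferase-reporter P. falciparum; decreased luminescence indicates inhibited growth, aimed at apicoplast-acting delayed death.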
CHX counter – counter-screen for Shiga toxin inhibitors: cycloheximide protein synthesis inhibition | 300,000 tested, 12% active | AID 2314 | cell reporter, cycloheximide protein synthesis inhibition counterscreen | max response, %; in the data active = max response mostly above about 13%, no sharp cut-off; inactive = mostly below about 14%; note: read at 38.3 µM for the half of the compounds with a filed dose
Pf growth 48h – inhibits P. falciparum growth in the first generation, 48 h. Potency, µM (titrated, usually from 28.7 µM), actives largely listed as inhibitors. AID 504832. 310,000 tested, 5.9% active. P. falciparum luciferase growth in erythrocytes, 48 h
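First compound was added to culture medium, then infected red cells at 0.1% parasitemia and 2% hematocrit (final). After incubation at 37 C under 5% CO2, luciferase detection reagent was dispensed and light output recorded.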
Lassa entry inh – Lassa virus entry inhibition; Lassa virus pseudotype entry inhibition, cell reporter; Potency, µM (titrated, usually from 37.9 µM), most hits filed as inhibitors; 300,000 tested, 1.2% active; calls by dose curve; tested in HEK293 cells; note: nearly all actives have a fitted effect of over 50% in size
Shiga inhibitor – Shiga toxin inhibition; inhibition, % at 38.7 µM; 290,000 tested, 9.2% active; Vero cells, Shiga toxin protein synthesis inhibition reporter; in the data active = inhibition mostly above about 28%, no sharp cut-off; inactive = mostly below about 43%
Numbers stand for hits; . = inactive; ? = inconclusive; / = no result shown. Unless noted, calls come from the whole dose curve; as a rule, active = well fitted inhibition curve with a large enough effect; inconclusive = small, poorly fitted or top-dose-only effect, or another doubt; inactive = no such curve, though single readings can be large or run the other way.

SMILES	Marburg entry inh	Pf growth 96h	CHX counter	Pf growth 48h	Lassa entry inh	Shiga inhibitor
C(=N\N1CCOCC1)/c1cn(-c2ccccc2)nc1-c1ccccc1	?	.	22	.	?	.
CC(=O)Nc1cccc(NS(=O)(=O)c2cc3c4c(c2)CCN4C(=O)CC3)c1	.	.	/	.	.	/
Cc1cc(/C=N\NC(=O)CC(=O)NC2CCCCC2)c(C)n1-c1cccc(Cl)c1Cl	?	8.3µM	.	.	.	.
Cc1ccc(C)c(NC(=O)c2c(Cl)nc3ccccn23)c1	.	.	.	.	.	.
CCCC(=O)Nc1c2c(nn1-c1ccc(OC)cc1)CS(=O)C2 (stereo not drawn)	.	.	.	.	.	.
COc1ccc(-n2c(SCC(=O)N(C)c3ccccc3)nc3c([nH]c4ccccc43)c2=O)cc1OC	/	4.7µM	.	8.3µM	/	.
CCN(Cc1ccccc1)c1ncnc2c1cnn2-c1ccc(F)cc1	/	/	/	/	.	/
Cc1ccc(NC(=O)c2c(Cl)nc3ccccn23)cc1	.	.	37	.	?	114
CC(=O)N1CCc2c(sc(NC(=O)C3CCN(S(=O)(=O)c4cccs4)CC3)c2C(N)=O)C1	.	?	/	12µM	.	/
O=C(CN1CCCCC1)N/N=C/c1ccccc1Br	.	?	9.1	.	?	.
COc1ccc(NC(=O)CSC2=Nc3ccccc3C3=NC(Cc4ccccc4)C(=O)N23)cc1Cl (stereo not drawn)	/	/	/	/	.	/
O=C(CN1CCCCCCC1)N/N=C/c1ccccc1F	.	?	.	.	.	.
Cc1ccc(NC(=O)C2CCN(S(=O)(=O)c3cccs3)CC2)cc1C	?	?	.	/	.	.
CC(=O)Nc1ccc(NC(=O)c2c(C)nc3ccccn23)cc1	.	/	.	.	.	.
Cc1cc(C)cc(CSc2ccc(S(=O)(=O)N3CCCC3)cn2)c1	/	9.3µM	/	9.3µM	/	/
CC1(C)CC(=O)C(=Cc2cn(-c3ccccc3)nc2-c2ccc(Cl)cc2)C(=O)C1	.	?	.	.	.	.
COC(=O)CN1C(=O)CC(C)(C)S(=O)c2ccccc21 (stereo not drawn)	/	?	.	.	/	.
O=C(c1ccco1)N1CCN(C(=O)c2oc(=O)c3ccccc3c2-c2ccccc2)CC1	.	.	.	/	/	.
CC(C)Cn1nc(NC(=O)c2cccs2)c2cc3ccccc3nc21	/	?	.	?	/	.
N#Cc1cn(-c2ccccc2)nc1-c1ccccc1	.	.	21	.	.	.
Cc1cc2c(cc1S(=O)(=O)Nc1c(C)cccc1C)n(C)c(=O)c(=O)n2C	/	.	.	.	/	.
CCCCCCCCCCCCCCCCOCCOCCOCCOCCOCCOCCOCCOCCOCCOCCOCCOCCOCCOCCOCCOCCOCCOCCOCCOCCO	/	6.7µM	/	13µM	/	/
Cc1nc2ccccn2c1C(=O)Nc1ccc2c(c1)OCCO2	?	.	45	.	.	112
CCCCCCCCCCOCC(O)CN (stereo not drawn)	/	12µM	/	?	/	/
CC(C)Cn1nc(NC(=O)C(C)(C)C)c2cc3ccccc3nc21	.	?	.	9.3µM	?	.
SMILES	Marburg entry inh	Pf growth 96h	CHX counter	Pf growth 48h	Lassa entry inh	Shiga inhibitor
C[n+]1c2cc(N)ccc2cc2ccc(N)cc21	/	0.034µM	/	0.048µM	/	/
COCCNC(=O)NC(=O)COC(=O)c1cccn1C	.	.	.	.	.	.
Cc1nc2ccccn2c1C(=O)Nc1ccc(Cl)cc1	.	.	24	.	.	.
O=S(=O)(c1ccc(SCCOc2ccc(Br)cc2)nc1)N1CCCC1	?	?	/	?	.	/
CCCCOCCO	.	/	/	/	.	/
O=C(/C=C/c1ccccc1)OCC(=O)N1CCN(c2ccccc2)CC1	.	.	/	.	.	/
CCCCC(=O)Nc1nn(CC(C)C)c2nc3ccccc3cc12	.	.	.	?	.	.
O=C(CN(C(=O)c1csnn1)c1ccc(Cl)cc1)NC1CCCC1	.	.	.	.	.	.
O=S(=O)(c1ccc(SCCOc2ccc(Cl)cc2)nc1)N1CCCC1	/	?	/	13µM	/	/
CC(CCC(=O)Nc1nncs1)C(=O)O (stereo not drawn)	/	12µM	.	.	/	.
Cc1ccc2nc3c(cc2c1)c(NC(=O)C(C)(C)C)nn3CC(C)C	.	1µM	.	13µM	.	.
CCc1nnc(NC(=O)CSc2nc3c([nH]c4ccccc43)c(=O)n2-c2ccc(Cl)cc2)s1	/	/	/	/	7.9µM	/
COc1ccc(CSc2ccc(S(=O)(=O)N3CCCCC3)cn2)cc1F	/	.	/	.	/	/
CC(NCC#Cc1ccccc1)C(O)c1ccccc1 (stereo not drawn)	.	?	.	?	.	.
CCN(c1ccccc1)c1ncnc2c1cnn2-c1ccccc1	/	.	26	/	/	65
CCOC(=O)c1cnc2c(ccc3ccccc32)c1Nc1ccc(Cl)cc1	/	/	/	/	.	/
O=C(O)/C=C/c1cn(-c2ccccc2)nc1-c1ccccc1	/	5.9µM	.	.	/	.
CCOC(=O)/C=C/c1cnn(-c2ccccc2)c1	?	.	89	.	.	169
COc1ccc(CCNC(=O)C(C)n2nc(C)c3sc4ccccc4c3c2=O)c(OC)c1 (stereo not drawn)	?	/	/	/	.	/
CCn1nc(NC(=O)c2ccco2)c2cc3ccccc3nc21	.	9.3µM	.	/	?	.
COc1ccc2nc3c(cc2c1)c(NC(=O)c1cccs1)nn3CC(C)C	?	.	19	?	.	88
CN(Cc1ccccc1)c1ncnc2c1cnn2-c1ccccc1	.	?	55	.	?	98
C=C1C(c2ccc(C)cc2)=CCc2cc(C)cc(C)c21	/	/	39	/	/	53
COc1ccccc1N1CCN(C(=O)/C=C/c2c(Cl)nc3ccccn23)CC1	?	.	.	?	?	.
O=C(O)/C=C/c1cnn(-c2ccccc2)c1	?	.	21	.	2.8µM	.
SMILES	Marburg entry inh	Pf growth 96h	CHX counter	Pf growth 48h	Lassa entry inh	Shiga inhibitor
COCCSc1nc2c([nH]c3ccccc32)c(=O)n1-c1ccc(OC)c(OC)c1	/	/	/	/	.	/
CCn1nc(NC(=O)c2ccncc2)c2cc3cccc(C)c3nc21	.	2.1µM	.	.	.	.
COc1ccc(-n2c(SCC(=O)Nc3ccc(C(N)=O)cc3)nc3c([nH]c4ccccc43)c2=O)cc1OC	/	12µM	.	?	/	.
CC(N=c1ccccn1C(=O)Nc1ccc(Cl)cc1)c1ccco1 (stereo not drawn)	.	/	49	?	.	65
O=S(=O)(c1ccc(SCc2ccc(Cl)cc2)nc1)N1CCCC1	/	?	/	12µM	/	/
CC1=NNC(=O)/C1=C\c1cn(-c2ccccc2)nc1-c1ccccc1	4µM	.	.	?	?	.
CC(N=c1ccccn1C(=O)Nc1ccc(F)cc1)c1ccco1 (stereo not drawn)	.	?	.	.	.	.
CCC1(CC)CNC(=O)NC1=O	?	/	/	/	.	/
COc1ccc(NC(=O)/C=C/c2c(Cl)nc3ccccn23)cc1	/	.	20	.	/	.
CCOc1ccc(OCCSc2ccc(S(=O)(=O)N3CCN(C)CC3)cn2)cc1	/	15µM	/	?	/	/
O=C(CN1CCCCCC1)N/N=C/c1cccc(Cl)c1Cl	?	.	24	.	.	105
CC(=O)c1ccc(NC(=O)C2CCN(S(=O)(=O)c3cccs3)CC2)cc1	/	?	44	?	/	44
Cc1nc2ccccn2c1C(=O)CSc1ccccc1	?	?	31	.	.	38
